25 compounds from PubChem BioAssay AID1259310 (The Scripps Research Institute Molecular Screening Center, 2017) can be followed below.

In all, about 650,000 compounds went through this assay and about 850 (0.13%) were called active. Many of the other results were omitted from the sample, so actives are more common in it than they were. Values without a mark were called inactive. No stated cut-off is given here; in the data, active means normalized activity above about 1.9%; inactive means the rest.

Chain of F-box/WD repeat-containing protein 7 (Homo sapiens) (Q969H0 whole entry, looked up): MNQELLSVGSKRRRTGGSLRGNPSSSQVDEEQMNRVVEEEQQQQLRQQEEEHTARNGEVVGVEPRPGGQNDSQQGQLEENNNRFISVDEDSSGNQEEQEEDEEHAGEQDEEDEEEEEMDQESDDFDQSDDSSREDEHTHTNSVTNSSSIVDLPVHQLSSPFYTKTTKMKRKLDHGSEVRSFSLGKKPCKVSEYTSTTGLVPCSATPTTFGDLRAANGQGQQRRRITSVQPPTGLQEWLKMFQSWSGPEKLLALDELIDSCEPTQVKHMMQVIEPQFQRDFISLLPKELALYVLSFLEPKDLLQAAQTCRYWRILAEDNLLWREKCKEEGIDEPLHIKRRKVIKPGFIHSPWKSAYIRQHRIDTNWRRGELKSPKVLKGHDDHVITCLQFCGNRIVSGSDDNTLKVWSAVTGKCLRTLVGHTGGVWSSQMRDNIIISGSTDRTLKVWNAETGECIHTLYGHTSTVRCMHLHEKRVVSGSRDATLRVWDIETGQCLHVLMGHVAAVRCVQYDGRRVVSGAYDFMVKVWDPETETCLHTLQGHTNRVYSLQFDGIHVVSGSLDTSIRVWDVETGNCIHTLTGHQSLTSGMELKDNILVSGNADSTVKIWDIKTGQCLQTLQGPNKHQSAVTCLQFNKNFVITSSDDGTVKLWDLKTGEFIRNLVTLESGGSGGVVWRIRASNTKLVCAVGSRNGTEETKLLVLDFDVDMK

This assay addresses F-box/WD repeat-containing protein 7 (Homo sapiens) (UniProt Q969H0). Briefly: FBW7 E3 ligase activators, primary screen, biochemical, AlphaScreen, human (AID 1259310).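 Further: purified mutant Fbw7 with reduced substrate affinity.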 Particulars: AlphaScreen FBW7–phospho-cyclin E peptide binding, activator screen; at 26.1 µM; active compounds read high. (In general: Alpha assays give light when donor and acceptor beads are brought close together.)
Take `Cc1c(C(=O)N2CCCC2)sc2ncn(CC(=O)N3CCCC3)c(=O)c12`: the normalized activity (activation) is 0.33%.

Take `O=C(CSc1n[nH]c(-c2cccs2)n1)NC(=O)NC12CC3CC(CC(C3)C1)C2`: the normalized activity (activation) is -0.03%.

Turning to `CN(C)CCCNc1ncc2c(n1)c(=O)c(C#N)c1[nH]c3ccccc3c(=O)n12`, the normalized activity (activation) was -0.01%.

As to `CCN(Cc1ccccc1)C(=O)c1cc2c(=O)n3cccc(C)c3nc2n1C`, the normalized activity (activation) was 3.93% (active).

For `CCOC(=O)CSc1nc2ccsc2c(=O)n1CCc1ccc(OC)c(OC)c1`, the normalized activity (activation) was 0.46%.

Turning to `Cc1cccc(C)c1NC(=O)C(=O)NCCCO`, the normalized activity (activation) is 0.01%.

Turning to `COc1ccc(NC(=O)c2sc3nc(-c4cccc([N+](=O)[O-])c4)cn3c2C)cc1`, the normalized activity (activation) is -0.14%.

Take `O=[N+]([O-])c1ccc(S(=O)(=O)NCCc2ccccc2)cc1`: the normalized activity (activation) was 0.18%.

With `CCOC(=O)C1=C(C)NC(=S)NC1c1cc(OC)ccc1O` (stereo not given), the normalized activity (activation) is 0.11%.

For `Cc1cc(C)c2nc(N=C(N)N)nc(C)c2c1`, the normalized activity (activation) was 1.86% (active).

Turning to `CCSCCOC(=O)C1=C(C)NC2=C(C(=O)CC(c3ccccc3)C2)C1c1ccccc1` (stereo not given), the normalized activity (activation) was 0.61%.

In the case of `CC(=O)Nc1ccc(Nc2nc(Nc3ccncn3)nc3c2ncn3-c2ccsc2)cc1`, the normalized activity (activation) was 0.77%.

With `COc1ccc(C2(O)CC(C(F)(F)F)=NN2C(=O)CCc2ccccc2)cc1` (stereo not given), the normalized activity (activation) is 0.67%.

Regarding `COCCn1nnnc1C(c1cc2ccc(C)cc2[nH]c1=O)N1CCCC1` (stereo not given), the normalized activity (activation) was -0.04%.

`O=C(Nc1ccc(C(=O)Nc2nccs2)cc1)c1ccc2c(c1)C(=O)N(c1ccccc1-c1ccccc1)C2=O`: the normalized activity (activation) was -0.08%.

As for `COc1ccccc1-c1cnc2c(NCc3cccs3)nccn12`, the normalized activity (activation) is -0.21%.

In the case of `CC1CCCN(S(=O)(=O)c2ccc3c(c2)OCC(=O)N3)C1` (stereo not given), the normalized activity (activation) was 0.17%.

Regarding `Cc1ccc2[nH]cc(C(=O)c3ccccc3)c(=O)c2c1`, the normalized activity (activation) was 0.18%.

As for `COc1cc(CNc2nccn3c(-c4ccc(F)cc4)cnc23)cc(OC)c1OC`, the normalized activity (activation) was 1.85% (active).

Turning to `COc1ccc2c(c1)c(=O)c1ccccc1n2CC(=O)Nc1ccc(F)cc1`, the normalized activity (activation) is 0%.

For the compound `O=C(CSc1ncc(-c2ccccc2)[nH]1)Nc1ccc(Br)cc1`, the normalized activity (activation) is -0.02%.

As to `CCN(CC)c1ccc2nnc(CCC(=O)Nc3ccc(C(=O)OC)cc3)n2n1`, the normalized activity (activation) was 0.06%.

In the case of `CC(C)N(Cc1ccccc1)C(=O)c1cc2c(=O)n3ccccc3nc2n1C`, the normalized activity (activation) is 0.69%.

`CCCc1nn(CC(=O)N(C)C)c(=O)c2cc3ccsc3n12`: the normalized activity (activation) is 3.43% (active).

`O=C(c1nc2ccccc2s1)N1CCN(c2nc3ccccc3s2)CC1`: the normalized activity (activation) was 0.01%.
